This excerpt belongs to a sample that is enriched for hits.
Tg IFNy HTS = inhibitors of Toxoplasma gondii growth with IFN-gamma; Toxoplasma gondii growth in IFN-gamma-treated host cells; stronger effect = lower value; activity change, negative = inhibition, % (no concentration beside the values); hit rate 3.8% among 69,000; AID 1259416; in the data active = activity change below about -70%, passing the limit was not always enough;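 note: host cells are HeLa cells infected with Toxoplasma gondii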
Numbers stand for hits; i = inactive; ! = not active in a repeat.

SMILES	Tg IFNy HTS
Cc1cc(C)cc(Sc2ccc3nnc(-c4ccccc4)n3n2)c1	-81.7
CCOC(=O)c1ccc(NC(=O)NCC(c2cccnc2)c2cn(CC)c3ccccc23)cc1 (configuration not stated)	-102
O=C(Nc1nc(-c2ccccn2)cs1)c1ccccc1CN1CCCCC1	i
CCc1cnc(N2CC3(CCN(c4nccs4)C3)C2)nc1	i
CN1C(=O)c2cc(NC(=O)Cc3cccs3)ccc2OC[C@@H]2O[C@H](CC(=O)NCCCN3CCOCC3)CC[C@@H]21	i
CCc1ccc(C2c3[nH]c4ccccc4c3CCN2C(=O)CSC)cc1 (configuration not stated)	i
CCN(C(=O)CSc1nnc(C)s1)[C@H]1COC[C@@H]1O	i
CC1(C)CC(=O)c2cc(NC(=O)c3ccc(Cl)cc3)c(=O)oc2C1	i
O=C(NCCn1ccnc1)C1(Oc2ccc(Cl)cc2)CCNCC1	i
Cc1c(Cl)cccc1NC(=O)c1c(O)c2ccccc2[nH]c1=O	i
CCCCCCCCCCOC1CCS(=O)(=O)C1 (configuration not stated)	-84
Cc1nnc([C@H]2CO[C@H]3CN(C(=O)c4sccc4C)C[C@H]32)o1	i
CCCCC(CC)CN=C(N)NC(N)=NCCCCCCN=C(N)NC(N)=NCC(CC)CCCC (configuration not stated)	-79
COc1cc(O)cc([C@@H]2CC(=O)c3c(O)cc(O[C@@H]4O[C@H](CO)[C@@H](O)[C@H](O)[C@H]4O[C@@H]4O[C@@H](C)[C@H](O)[C@@H](O)[C@H]4O)cc3O2)c1	i
Cc1cc(F)ccc1NC(=O)c1c(O)c2cccnc2n(-c2cccc(F)c2)c1=O	-91.0
O=C(NCC1CCCO1)c1csc(-c2ccc(N3CCCC3)nc2)n1 (configuration not stated)	-113
Cc1cccc(C)c1N1CCN(CC(O)COc2ccc3c4c(c(=O)oc3c2)CCC4)CC1 (configuration not stated)	i
c1ccc(-c2nnc(-c3nc(NCCN4CCOCC4)c4ccccc4n3)o2)cc1	i
O=C(COC(=O)CN1C(=O)C(=O)c2ccccc21)Nc1nc2c(s1)CCCC2	i
COc1ccc(S(=O)(=O)NCCc2sc(-c3cccc(C)c3)nc2C)cc1OC	i
COCC(=O)NCCc1sc(-c2ccc(Cl)cc2)nc1C	i
CCOC(=O)c1cnc(-c2ccccc2)nc1Nc1ccc(C)cc1	i
COc1ccc(-c2cc(-c3ccccc3)c(-c3ccccc3)o2)cc1	i
O=C(O)c1ccc(-c2cccc(CN3CCOCC3)c2)o1	i
CC(c1cncs1)N(C)C(=O)c1cc(COc2cccc(F)c2)[nH]n1 (configuration not stated)	i
SMILES	Tg IFNy HTS
O=C(Oc1ccc(Cl)cc1Cl)c1cc2ccc3ccccc3c2s1	i
CC1Cc2cc(CCC(=O)O)ccc2O1 (configuration not stated)	i
COC(=O)c1c(NCCc2cccs2)c2ccc(F)cc2[nH]c1=O	i
O=C(Nc1cccnc1)c1cc(-c2cnc(-c3ccccc3)nc2)cn1CC1CC1	-77
CN(C)CC(=O)NCCC1CCCCN1 (configuration not stated)	i
CCOc1ccc(C(=O)NCCc2csc(-c3ccc(OC)cc3)n2)cc1	i
O=C(O)C1c2ccccc2C(=O)N(Cc2ccc(F)cc2)C1c1cccs1 (configuration not stated)	i
CCCC(NC(=O)c1cnc(N2CCOCC2)nc1)c1cccs1 (configuration not stated)	i
COCC1CN(C2CCOC2)Cc2ccnn2C1 (configuration not stated)	i
O=C1CSC(=O)N1Cc1c(Cl)cccc1Cl	i
OC[C@H]1O[C@H](O)C[C@@H](O)[C@@H]1O	i
C[C@H]1[C@@H](O)O[C@@H]2O[C@@]3(C)CC[C@H]4[C@H](C)CC[C@@H]1[C@@]24OO3	-94.3
CCCCSc1nc2sc3c(c2c(=O)n1-c1ccc(C)cc1)CCC3	i
O=C(Nc1ccccc1)c1ccccc1O	i
COc1ccc(OC)c(CC(=O)N2CCC(Cc3nncn3C)CC2)c1	i
C=CCn1c2ccccc2n2c(C(=O)CC)c(-c3ccccc3)nc12	-97.7
CCc1cc(C(=O)c2ccc(OC)cc2)c(NC(=O)c2nccnc2C(=O)O)s1	i
CCN1c2cc(C)ccc2-n2cccc2C12CCN(C(=O)Nc1ccc(OC)c(OC)c1)CC2	i
CCN1c2cc(C)ccc2-n2cccc2C12CCN(S(=O)(=O)c1ccc(OC)cc1)CC2	-91
O=C(CN1C(=O)CCc2cc(Br)ccc21)Nc1cccc2c1CCCC2	i
O=C(N1CCCC1c1nnn2cc(-c3cccc(F)c3)ccc12)C(F)(F)F (configuration not stated)	i
COCCCNC(=O)c1nc(Nc2ccc(C)cc2)c2ccccc2n1	i
COc1ccc(-c2nc(N3CCN(c4ccccc4F)CC3)c3ccccc3n2)cc1	i
COc1ccc(OC)c(NC(=O)c2nc(Nc3ccc(C)cc3)c3ccccc3n2)c1	i
COc1ccc(NC(=O)c2c(O)c3cccnc3n(-c3ccc(OC)cc3)c2=O)cc1	i
SMILES	Tg IFNy HTS
CCN1C(=O)CCc2cc(NS(=O)(=O)Cc3ccc(Cl)cc3)ccc21	i
Cc1ccc(C(=O)Nc2ccc3c(c2)CCC(=O)N3CC(C)C)c(C)c1	i
CCOCc1cc(-c2nccn2-c2cccnc2)ccc1OC	i
O=C(NCc1cnn2cccnc12)c1cccc(CC2CCNCC2)c1	i
COc1ccccc1C(=O)Nc1cc2cc(Br)ccc2oc1=O	i
Cc1cccc(NC(=O)CN2C(=O)CCc3cc(S(=O)(=O)N4CCC(C)CC4)ccc32)c1	i
N#CCCn1nc(-c2cccnc2)oc1=O	i
CSc1ccc(C(=O)C2CCCN(S(=O)(=O)c3ccccc3)C2)cc1 (configuration not stated)	i
Cc1ccc(C)c(NC(=O)C(=O)NCCc2csc(-c3cccc(F)c3)n2)c1	-101
CNC(=O)c1cccc2cc(Oc3ccnc4cc(OCC5(N)CC5)c(OC)cc34)ccc12	i
Cc1ccc(C(Cc2ccsc2)NCc2cnn3c(C)cc(C)nc23)nc1 (configuration not stated)	i
O=C(NCCc1csc(-c2ccc(F)cc2)n1)C(=O)Nc1cccc(Cl)c1	i
Cn1c(=O)c(-c2nc(-c3cccs3)no2)c(O)c2cc(F)ccc21	i
CN1CCC(Cc2noc(-c3cccnc3N3CCOCC3)n2)CC1	i
O=C(Cn1ncc2c(N3CCCCCC3)ncnc21)NCc1ccc(Br)cc1	-92.7
COCCOC(=O)C1=C(C)NC(C)=C(C(=O)OC/C=C/c2ccccc2)C1c1cccc([N+](=O)[O-])c1 (configuration not stated)	-73!

From PubChem BioAssay
